PubChem BioAssay (EPA / NIEHS)
“And” between values parts separate entries of the source, which are not always exact repeats. Identical values can stand only once. Some structures have more than one record in an assay (separate samples or runs), and their calls can disagree. The source made the active and inactive calls. The calls were made as follows: active = hit-call score of the fitted dose curve at least 0.9, where 1 is the maximum; inactive = score below 0.9.

Assays:
[1] = biological target: CCAAT/enhancer-binding protein beta (Homo sapiens) (UniProt P17676); assay: ATG_C_EBP_CIS: Attagene CIS-FACTORIAL HepG2 Assay for human CCAAT/Enhancer Binding Protein (C/EBP) beta (AID 2282927); settings: HepG2 Attagene cis-factorial transcription factor reporter; actives raise or lower the signal
How it was run: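 HepG2, transient MRTU transfection, 24 h treatment. RT-PCR plus CE fluorescence; DMSO negative control, bidirectional fit.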

[2] = ATG_CMV_CIS: Attagene CIS-FACTORIAL HepG2 Assay for human CMV (Internal Marker) (AID 2282928); settings: HepG2 CMV promoter reporter, transcription factor profiling; actives raise or lower the signal;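 also: endpoint acts as a background internal control marker rather than a target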
How it was run: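 HepG2 cells transiently transfected with multiple cis-regulated reporter units; 24 h compound exposure. Reporter mRNA quantified by RT-PCR, 6-FAM primer-extension labeling, HpaI digestion and capillary electrophoresis; bidirectional fitting against DMSO baseline.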

[3] = ATG_DR4_LXR_CIS: Attagene CIS-FACTORIAL HepG2 Assay for human Liver X Receptor (LXR), DR4 submotif (AID 2282929); settings: HepG2 Attagene DR4 cis-reporter, mRNA transcription; AC50: actives raise or lower the signal unless noted; outcome: actives raise or lower the signal unless noted
How it was run: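 Endogenous factor activity at a DR4 cis-element is read as reporter mRNA in transiently transfected HepG2 cells. Exposure lasts 24 h; transcripts are amplified, fluorescently labelled and sized by capillary electrophoresis, with DMSO as baseline.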

[4] = biological target: Aryl hydrocarbon receptor (Homo sapiens) (UniProt P35869); assay: ATG_Ahr_CIS: Attagene CIS-FACTORIAL HepG2 Assay for human Aryl Hydrocarbon Receptor (Ahr) (AID 2282930); settings: HepG2 AhR cis-factorial reporter transcription; actives raise or lower the signal
How it was run: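 Endogenous factor activity is tracked through cis-promoter reporter units transfected into HepG2 cells. Transcript levels at 24 h are read by fluorescent RT-PCR and capillary electrophoresis, with activity in either direction scored relative to DMSO.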

[5] = ATG_AP_1_CIS: Attagene CIS-FACTORIAL HepG2 Assay for human Activator Protein 1 (AP-1) (AID 2282931); settings: HepG2 Attagene cis-factorial AP-1 reporter mRNA; actives raise or lower the signal
How it was run: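 Fluorescence of labelled PCR fragments separated by capillary electrophoresis gives reporter mRNA levels. HepG2 with transfected cis-regulated reporter units, 24 h exposure; DMSO serves as baseline for bidirectional curve fits.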

[6] = ATG_AP_2_CIS: Attagene CIS-FACTORIAL HepG2 Assay for human Activator Protein 2 (AP-2) (AID 2282932); settings: HepG2 AP-2 cis-reporter, Attagene transcription factor profiling; AC50: actives raise or lower the signal unless noted; outcome: actives raise or lower the signal unless noted
How it was run: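 Multiplexed mRNA reporter assay in HepG2: cis-regulated units report endogenous factor activity after 24 h treatment. Fluorescence from capillary electrophoresis of RT-PCR products gives the signal, with DMSO as baseline.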

[7] = ATG_BRE_CIS: Attagene CIS-FACTORIAL HepG2 Assay for human Bone Morphogenetic Protein (BMP) Response Element (BRE) (AID 2282933); settings: HepG2 BMP response element reporter, Attagene transcription factor profiling; actives raise or lower the signal
How it was run: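 After a 24 h chemical treatment, transiently transfected HepG2 cells were lysed for RNA; reporter transcripts were quantified by fluorescent RT-PCR and capillary electrophoresis, normalised to DMSO.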

[8] = biological target: Retinoic acid receptor alpha (Homo sapiens) (UniProt P10276); assay: ATG_DR5_RAR_CIS: Attagene CIS-FACTORIAL HepG2 Assay for human Retinoic Acid Receptor Alpha (RARE), DR5 submotif (AID 2282934); settings: HepG2 Attagene cis-factorial RARE DR5 reporter, mRNA; actives raise or lower the signal;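 as to AC50: reporter responds to endogenous RAR alpha beta and gamma in HepG2 not RARA alone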
How it was run: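 After 24 h of chemical exposure, transiently transfected HepG2 cells were lysed for total RNA; the DR5-regulated reporter transcript was quantified via RT-PCR and capillary electrophoresis, with activity fitted bidirectionally against DMSO.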

[9] = biological target: Transcription factor E2F1 (Homo sapiens) (UniProt Q01094); assay: ATG_E2F_CIS: Attagene CIS-FACTORIAL HepG2 Assay for human E2F Transcription Factor 1 (AID 2282935); settings: HepG2 Attagene cis-reporter, E2F reporter RNA transcripts; actives raise or lower the signal
How it was run: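 Measures reporter transcript levels via RT-PCR with capillary electrophoresis detection in HepG2 cells harboring cis-regulated reporter units; 24 h post-dose; bidirectional curve fitting with DMSO as baseline.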

[10] = ATG_E_Box_CIS: Attagene CIS-FACTORIAL HepG2 Assay for human Enhancer Box (E-box) (AID 2282936); settings: HepG2 E-box cis-reporter transcription, actives raise or lower the signal
How it was run: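 First, HepG2 cells receive multiple cis-regulated reporter constructs by transient transfection. Next, chemicals are applied for 24 h. Finally, reporter mRNA is quantified via RT-PCR and capillary electrophoresis, with DMSO as baseline.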

[11] = ATG_M_61_CIS: Attagene CIS-FACTORIAL HepG2 Assay for M61 Transcription Factor (Internal Marker) (AID 2282937); settings: HepG2 Attagene CIS-FACTORIAL M61 internal marker reporter; actives raise or lower the signal
How it was run: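 This endpoint serves as an internal background control within a multiplexed HepG2 cis-reporter panel. Cells are exposed for 24 h; reporter mRNA is amplified, fluorescently labelled and sized by capillary electrophoresis, with DMSO as negative control.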

[12] = ATG_EGR_CIS: Attagene CIS-FACTORIAL HepG2 Assay for human Early Growth Response 1 (EGR1) (AID 2282938); settings: HepG2 Attagene CIS-FACTORIAL EGR reporter mRNA; actives raise or lower the signal
How it was run: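 HepG2, transient MRTU transfection (cis promoters), 24 h compound. RNA → RT (oligo-dT) → PCR → 6-FAM labelling → HpaI cut → CE fluorescence. Bidirectional fit, DMSO baseline.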

[13] = ATG_ERE_CIS: Attagene CIS-FACTORIAL HepG2 Assay for Estrogen Response Element (ERE) (AID 2282940); settings: HepG2 ERE cis-reporter, Attagene RNA transcript; actives raise or lower the signal
How it was run: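 Measuring endogenous transcription factor output, the assay doses transfected HepG2 cells for 24 hours and quantifies reporter transcripts by fluorescent RT-PCR and capillary electrophoresis, with DMSO as baseline.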

[14] = ATG_Ets_CIS: Attagene CIS-FACTORIAL HepG2 Assay for human Erythroblast Transformation Specific (ETS) (AID 2282941); settings: HepG2 ETS cis-reporter transcription; AC50: actives raise or lower the signal unless noted; outcome: actives raise or lower the signal unless noted
How it was run: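 HepG2 cells transiently transfected with cis-promoter reporter transcription units were dosed for 24 h; reporter mRNA was measured by RT-PCR, 6-FAM primer extension, HpaI digestion and capillary electrophoresis, with bidirectional fitting against DMSO baseline.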

[15] = biological target: Hepatocyte nuclear factor 3-beta (Homo sapiens) (UniProt Q9Y261); assay: ATG_FoxA2_CIS: Attagene CIS-FACTORIAL HepG2 Assay for human Forkhead box A2 (FOXA2) (AID 2282942); settings: HepG2 cis-reporter transcription factor activity, 24 h; actives raise or lower the signal
How it was run: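 Cells: HepG2, transient multiplex reporter transfection. Exposure 24 h. Detection: reporter-specific RT-PCR, fluorescent labelling, restriction digest, capillary electrophoresis. Analysis: bidirectional curve fit, DMSO as negative control.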

[16] = ATG_FoxO_CIS: Attagene CIS-FACTORIAL HepG2 Assay for human Forkhead box O (FoxO) (AID 2282943); settings: HepG2 Attagene cis-reporter, FoxO element, mRNA; actives raise or lower the signal
How it was run: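 Transfected HepG2 reporter cells exposed to test chemical for 24 h; reporter RNA measured by reverse transcription, PCR and fluorescent capillary electrophoresis; curves fitted for increases and decreases against DMSO.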

[17] = ATG_GATA_CIS: Attagene CIS-FACTORIAL HepG2 Assay for human GATA Binding Protein (AID 2282944); settings: HepG2 GATA cis-element reporter, Attagene multiplex mRNA; actives raise or lower the signal
How it was run: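 Measures endogenous transcription factor-driven reporter mRNA in HepG2 cells transiently carrying cis-regulated constructs. 24 h dosing; RNA via oligo(dT) reverse transcription, PCR, HpaI digestion, capillary electrophoresis; fitted relative to DMSO.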

[18] = ATG_GLI_CIS: Attagene CIS-FACTORIAL HepG2 Assay for human Zinc Finger Protein GLI1 (AID 2282945); settings: HepG2, Attagene cis-factorial reporter mRNA, GLI element; actives raise or lower the signal
How it was run: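 Transiently transfected HepG2 cells report endogenous transcription factor activity via cis-element-driven reporter units. After 24 h compound exposure, reporter mRNA was measured by RT-PCR with capillary electrophoresis; bidirectional fitting against DMSO baseline.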

[19] = biological target: Bile acid receptor (Homo sapiens) (UniProt Q96RI1); assay: ATG_IR1_CIS: Attagene CIS-FACTORIAL HepG2 Assay for human Nuclear Receptor Subfamily 1 Group H Member 4 (NR1H4), IR1 submotif (AID 2282946); settings: IR1 reporter transcription, actives raise or lower the signal
How it was run: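 HepG2 cells transiently transfected with multiple cis-promoter-driven reporter units to measure endogenous transcription factor activity; 24 h exposure. Reporter mRNA read by RT-PCR, FAM labelling, HpaI digestion and capillary electrophoresis. Bidirectional fit versus DMSO.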

[20] = ATG_M_19_CIS: Attagene CIS-FACTORIAL HepG2 Assay for M19 Transcription Factor (Internal Marker) (AID 2282939); settings: HepG2 Attagene CIS-FACTORIAL M19 internal marker reporter; actives raise or lower the signal
How it was run: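 In this multiplexed cell assay, transiently transfected HepG2 reporter units report endogenous transcription-factor activity; after 24 hours of treatment, labelled reporter cDNA fragments are quantified by capillary electrophoresis and fitted bidirectionally against DMSO.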

Measured: AC50

Chain of Aryl hydrocarbon receptor (Homo sapiens) (P35869 whole entry, looked up): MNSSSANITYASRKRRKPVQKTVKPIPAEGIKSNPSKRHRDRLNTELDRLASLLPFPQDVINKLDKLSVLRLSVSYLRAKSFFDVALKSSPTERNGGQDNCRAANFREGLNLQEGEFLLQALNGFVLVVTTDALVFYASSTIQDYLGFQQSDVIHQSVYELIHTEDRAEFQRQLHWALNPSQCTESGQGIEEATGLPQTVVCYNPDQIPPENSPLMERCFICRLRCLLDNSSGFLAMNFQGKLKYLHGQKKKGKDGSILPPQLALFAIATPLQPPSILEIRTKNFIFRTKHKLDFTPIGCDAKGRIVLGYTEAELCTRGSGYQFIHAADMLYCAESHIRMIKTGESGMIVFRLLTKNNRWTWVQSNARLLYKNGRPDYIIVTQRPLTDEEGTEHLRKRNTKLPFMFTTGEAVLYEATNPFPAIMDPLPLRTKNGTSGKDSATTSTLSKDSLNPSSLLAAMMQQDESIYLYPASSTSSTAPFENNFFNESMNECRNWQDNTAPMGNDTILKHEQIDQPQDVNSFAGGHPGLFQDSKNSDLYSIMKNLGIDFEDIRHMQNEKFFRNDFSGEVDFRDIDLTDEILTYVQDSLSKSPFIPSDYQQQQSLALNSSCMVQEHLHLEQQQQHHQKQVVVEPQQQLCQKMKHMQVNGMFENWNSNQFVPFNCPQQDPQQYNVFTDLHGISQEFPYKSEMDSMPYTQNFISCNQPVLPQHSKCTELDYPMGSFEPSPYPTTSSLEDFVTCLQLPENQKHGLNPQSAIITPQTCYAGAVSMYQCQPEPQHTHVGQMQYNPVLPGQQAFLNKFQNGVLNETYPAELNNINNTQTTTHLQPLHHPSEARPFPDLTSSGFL
Chain of Transcription factor E2F1 (Homo sapiens) (Q01094 whole entry, looked up): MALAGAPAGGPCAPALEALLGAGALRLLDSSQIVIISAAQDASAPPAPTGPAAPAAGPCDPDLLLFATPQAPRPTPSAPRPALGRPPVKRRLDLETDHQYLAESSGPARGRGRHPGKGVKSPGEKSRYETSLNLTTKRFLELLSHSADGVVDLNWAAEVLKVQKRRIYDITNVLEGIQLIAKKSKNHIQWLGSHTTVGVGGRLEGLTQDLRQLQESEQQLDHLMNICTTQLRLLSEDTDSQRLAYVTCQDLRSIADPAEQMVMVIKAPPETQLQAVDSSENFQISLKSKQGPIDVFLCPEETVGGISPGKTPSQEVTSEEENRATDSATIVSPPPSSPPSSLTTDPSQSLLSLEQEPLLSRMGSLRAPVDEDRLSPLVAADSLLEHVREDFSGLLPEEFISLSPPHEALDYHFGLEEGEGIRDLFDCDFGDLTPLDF
Chain of Retinoic acid receptor alpha (Homo sapiens) (P10276 whole entry, looked up): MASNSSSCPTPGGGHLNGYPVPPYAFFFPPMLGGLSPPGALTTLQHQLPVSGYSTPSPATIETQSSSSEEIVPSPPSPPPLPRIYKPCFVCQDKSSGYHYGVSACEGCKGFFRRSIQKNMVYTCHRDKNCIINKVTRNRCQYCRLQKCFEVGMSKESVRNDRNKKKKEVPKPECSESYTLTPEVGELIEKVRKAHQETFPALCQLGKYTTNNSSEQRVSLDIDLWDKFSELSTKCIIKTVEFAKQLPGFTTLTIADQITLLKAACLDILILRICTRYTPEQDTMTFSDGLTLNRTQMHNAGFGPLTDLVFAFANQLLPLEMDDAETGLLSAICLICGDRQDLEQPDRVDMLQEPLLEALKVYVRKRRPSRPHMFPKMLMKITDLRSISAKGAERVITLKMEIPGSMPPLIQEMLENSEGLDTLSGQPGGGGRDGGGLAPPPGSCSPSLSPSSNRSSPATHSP
Chain of CCAAT/enhancer-binding protein beta (Homo sapiens) (P17676 whole entry, looked up): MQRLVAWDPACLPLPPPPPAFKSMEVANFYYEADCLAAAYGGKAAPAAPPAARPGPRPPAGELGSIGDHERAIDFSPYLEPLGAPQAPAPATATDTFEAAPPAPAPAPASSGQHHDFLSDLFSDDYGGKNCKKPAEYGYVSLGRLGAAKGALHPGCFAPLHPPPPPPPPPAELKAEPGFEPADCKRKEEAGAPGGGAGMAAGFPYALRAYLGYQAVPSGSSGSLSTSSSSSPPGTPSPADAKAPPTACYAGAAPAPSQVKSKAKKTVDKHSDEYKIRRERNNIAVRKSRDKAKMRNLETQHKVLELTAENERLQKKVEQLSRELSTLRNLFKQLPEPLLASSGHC
Chain of Hepatocyte nuclear factor 3-beta (Homo sapiens) (Q9Y261 whole entry, looked up): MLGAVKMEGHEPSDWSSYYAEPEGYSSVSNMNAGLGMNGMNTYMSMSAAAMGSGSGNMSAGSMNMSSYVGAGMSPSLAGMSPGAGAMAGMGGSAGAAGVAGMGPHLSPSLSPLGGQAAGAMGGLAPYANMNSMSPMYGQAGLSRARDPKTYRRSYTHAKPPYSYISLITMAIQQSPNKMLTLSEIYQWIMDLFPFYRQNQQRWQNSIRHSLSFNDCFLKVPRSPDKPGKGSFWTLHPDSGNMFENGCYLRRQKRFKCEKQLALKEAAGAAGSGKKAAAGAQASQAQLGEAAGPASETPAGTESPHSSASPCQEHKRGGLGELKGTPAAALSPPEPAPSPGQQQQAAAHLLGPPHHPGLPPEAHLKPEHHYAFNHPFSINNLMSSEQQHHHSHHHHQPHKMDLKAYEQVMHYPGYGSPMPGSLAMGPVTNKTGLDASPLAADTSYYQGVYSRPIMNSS
Chain of Bile acid receptor (Homo sapiens) (Q96RI1 whole entry, looked up): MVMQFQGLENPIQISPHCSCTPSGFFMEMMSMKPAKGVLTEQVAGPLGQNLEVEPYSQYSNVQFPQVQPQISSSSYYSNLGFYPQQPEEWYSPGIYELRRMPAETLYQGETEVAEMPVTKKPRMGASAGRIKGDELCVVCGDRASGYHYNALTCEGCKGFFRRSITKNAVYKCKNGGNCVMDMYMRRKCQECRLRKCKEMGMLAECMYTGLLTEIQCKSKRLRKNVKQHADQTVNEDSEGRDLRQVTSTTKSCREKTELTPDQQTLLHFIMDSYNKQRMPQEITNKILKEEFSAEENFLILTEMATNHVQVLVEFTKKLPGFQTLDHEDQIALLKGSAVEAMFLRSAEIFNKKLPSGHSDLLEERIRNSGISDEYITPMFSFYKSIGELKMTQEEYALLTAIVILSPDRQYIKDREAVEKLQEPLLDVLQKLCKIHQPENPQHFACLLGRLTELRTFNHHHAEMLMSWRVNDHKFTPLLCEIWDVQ

COc1cc(OC)nc(NC(=O)NS(=O)(=O)Nc2ccccc2C(=O)N(C)C)n1
not listed: [20]
inactive: all other assays above

FC(OC(F)(F)C(F)(F)C(F)(F)F)C(F)(F)F (centres undefined)
not listed: [20]
inactive: all other assays above

O=S(=O)(O)C(F)(F)C(F)(F)C(F)(F)C(F)(F)C(F)(F)C(F)(F)C(F)(F)C(F)(F)C(F)(F)C(F)(F)F
active: [3] 8.16 µM and 10.2 µM | [4] 50.1 µM and 45.9 µM | [5] 22.4 µM and 16.6 µM
not listed: [14]
inactive: all other assays above

CCCCCCc1ccc(N)cc1
active: [4] 45.5 µM | [13] 5.06 µM
not listed: [16]
inactive: all other assays above

Cc1cc(C(C)(C)C)c(O)c(C(C)(C)C)c1
inactive: [1] | [3] | [4] | [6] | [7] | [9] | [10] | [11] | [12] | [20] | [15] | [16] | [17] | [18] | [19]
active: [1] 14.6 µM | [2] 25.3 µM and 60 µM | [3] 33.4 µM | [5] 50.7 µM and 80.6 µM | [10] 56.6 µM | [20] 97.1 µM | [18] 97.4 µM | [19] 60 µM

CCO[Si](CCC1CCC2OC2C1)(OCC)OCC (centres undefined)
not listed: [14]
inactive: all other assays above

O=C(c1cc(O)c(O)c(O)c1)c1ccc(O)c(O)c1O
active: [4] 36 µM | [7] 4.01 µM
not listed: [14] | [16]
inactive: all other assays above

CCCCCCCCCCCC
not listed: [13] | [17] | [18] | [19]
inactive: all other assays above

CC(C)C=O
inactive: [1] | [2] | [3] | [4] | [5] | [6] | [7] | [8] | [9] | [10] | [11] | [12] | [20] | [14] | [15] | [17] | [18]
active: [2] 87.6 µM | [3] 26.8 µM | [5] 61.2 µM

O=P(O)(O)CCC(F)(F)C(F)(F)C(F)(F)C(F)(F)C(F)(F)C(F)(F)F
inactive: all assays above

CCCCCCCCCCCC(=O)O
active: [2] 60 µM | [3] 167 µM | [5] 117 µM and 60 µM | [8] 100 µM
inactive: [1] | [2] | [3] | [4] | [6] | [7] | [8] | [9] | [10] | [11] | [12] | [20] | [14] | [15] | [16] | [17] | [18]

Cc1ccc(C)c(S(=O)(=O)O)c1
not listed: [13] | [17] | [19]
inactive: all other assays above

c1ccc(CNc2ncnc3c2ncn3C2CCCCO2)cc1 (centres undefined)
active: [4] 57 µM
not listed: [14]
inactive: all other assays above
